# Inconclusive results are not listed. Unmarked numbers belong to inactive results. Active and inactive are the calls of the source. Calls come from the whole dose curve; as a rule, active = well fitted antagonist curve with a large enough effect in the main read-out, with a control signal flat; inconclusive = small, poorly fitted or top-dose-only effect; inactive = no such curve, though single readings can be large or run the other way.
# Target: Neuropeptide S receptor (Homo sapiens) (UniProt Q6W5P4)
# Sequence (Q6W5P4 whole entry, looked up): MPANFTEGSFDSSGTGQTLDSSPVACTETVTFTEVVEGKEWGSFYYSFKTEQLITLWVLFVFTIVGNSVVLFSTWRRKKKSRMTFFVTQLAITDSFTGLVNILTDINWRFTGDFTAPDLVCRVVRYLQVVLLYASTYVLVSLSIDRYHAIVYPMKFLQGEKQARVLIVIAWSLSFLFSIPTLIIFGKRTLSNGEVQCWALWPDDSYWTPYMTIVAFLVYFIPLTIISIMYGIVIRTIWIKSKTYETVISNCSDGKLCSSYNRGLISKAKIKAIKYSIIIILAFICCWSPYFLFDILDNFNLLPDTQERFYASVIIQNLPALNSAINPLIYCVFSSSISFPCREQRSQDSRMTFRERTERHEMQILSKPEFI
# Assay: Confirmation Concentration-Response Assay for Antagonists of the Neuropeptide S Receptor: Calcium Signal Transduction, SAR for Probe
# Conditions: CHO-NPSR cells, NPS-induced calcium fluorescence, FDSS; series mostly up to 19.3 µM; activity change, negative = inhibition: at the top concentration
# Excerpt: NIH Chemical Genomics Center [NCGC] NIH Molecular Libraries Probe Production centers Network [MLPCN] MLPCN Grant: X01-DA026210-01 Assay Submitter (PI): Heilig, Markus Alexander NCGC Assay Overview: Neuropeptide S receptor (NPSR), previously known as GPR154, is a recently de-orphanized G protein coupled receptor. Its endogenous ligand is the 20 amino acids peptide Neuropeptide S (NPS). […] NPS and its receptor are found in various tissues. Specifically they are highly expressed in brain areas that have been implicated in modulation of arousal, stress and anxiety. Central administration of NPS in mice produces an unusual profile of activity by inducing wakefulness and arousal, while at the same time suppressing anxiety. Therefore, NPSR may represent a novel drug target for the treatment of sleep and anxiety disorders. To identify NPSR antagonists, we developed a cell-based assay with transfected NPS receptor. NPS can stimulate the production of cAMP as well as release intracellular calcium in Chinese hamster ovary cells stably expressing NPS receptor. This change in intracellular calcium can be detected using a calcium indicator dye on a calcium imaging plate reader system (FDSS).
# NCGC Assay Protocol Summary: A Chinese hamster ovary (CHO) cell line stably expressing the NPS receptor (CHO-NPSR) was obtained from Dr. Heilig lab at NIAAA and maintained in F-12 Kaighn's media (Invitrogen, Carlsbad, CA, 21127) supplemented with 10 % FBS, 100 units/ml penicillin, 100 ug/ml streptomycin and 250 ug/ml geneticin at 37C, 5% CO2 in a humidified atmosphere. Before the assay, aliquots of cells were frozen and stored at -135C. The assay was performed on a FDSS-7000 kinetic plate reader in 1536-well format. For both agonist (1-220s) and antagonist (221-400s) phases, the maximums of kinetic fluorescence responses were converted separately into text files using the instrument's software data export utility. Data for agonist response were normalized to the controls for basal activity (DMSO only) and 100% activation (NPS). […] AC50 values were determined from concentration-response data modeled with the standard Hill equation. NPS 1536-well FDSS assay protocol: (1) Frozen CHO-NPSR cells were thaw, washed once with fresh media and resuspended in F-12 Kaighn's media supplemented with 10 % FBS, 100 units/ml penicillin and 100 ug/ml streptomycin. Cells were plated at 3 ul/well (1200 cells) to black, clear-bottom, tissue-culture treated 1536-well plates, and then cultured at 37C, 5 % CO2 for 16 to 30 hours. (2) Add 3 ul of calcium dye (from High Performance PBX Calcium Assay Kit, BD Biosciences). The calcium dye was prepared according to the manufactory's instruction. (3) Incubation at 37C, 5 % CO2 for 60 to 120 min. (4) Load plates to FDSS-7000. The following steps were performed on FDSS-7000. (5) Record fluorescent background (Ex 480 nm, Em 520-560 nm) for 10 s. (6) Add 23 nl/well of compound in DMSO solution. The final titration for each compound was between 0.6 nM and 46 uM. Record agonist response for 210 s. (7) Add 2 ul of stimulation reagent (1X HBSS buffer, 0.1% BSA, 60 nM NPS). Record antagonist response for 140 s. Keywords: MLSMR, MLPCN, NIH Roadmap, qHTS, NCGC, NPS, Neuropeptide S Antagonists
SMILES,"activity change, negative = inhibition",Potency
O=C(NCc1ccc(F)cc1)n1cc(P(=S)(c2ccccc2)c2ccccc2)c2ccccc21,17.3% [at 50.9 µM],–
CN(C)C(=S)N=Nc1[nH]c2ccccc2c1O,15.4%,–
Cn1nc(-c2ccc(Cl)cc2)nc2c(=O)n(C)c(=O)nc1-2,25.8%,–
COc1cccc(C2c3c(ncn(-c4ccc(NC(C)=O)cc4)c3=N)Oc3ccc4ccccc4c32)c1 (stereo not given),–,5.52 µM (active)
COc1cccc(C2c3c(ncn(-c4ccc5c(c4)OCO5)c3=N)Oc3ccc4ccccc4c32)c1 (stereo not given),–,0.552 µM (active)
O=C1OC(c2ccccc2)(c2ccccc2)N2CCN(C(=O)NCc3ccc(F)cc3)CC12 (stereo not given),–,0.139 µM (active)
COc1ccc(C2c3c(N)nc(CCCc4ccccc4)nc3Oc3ccc4ccccc4c32)cc1OC (stereo not given),-53.4% [at 50.9 µM],–
COc1ccc(C2c3c(nc(CCc4ccccc4)[nH]c3=O)Oc3ccc4ccccc4c32)cc1OC (stereo not given),-61.9% [at 50.9 µM],–
COc1cccc(C2c3c(ncn(-c4ccccc4OC)c3=N)Oc3ccc4ccccc4c32)c1 (stereo not given),–,1.1 µM (active)
COc1cccc(N2CCN(c3ncnc4c3[nH]c3ccc(F)cc34)CC2C)c1 (stereo not given),–,0.631 µM (active)
COc1ccc(C2c3c(nc(Cc4ccccc4)[nH]c3=O)Oc3ccc4ccccc4c32)cc1OC (stereo not given),12.3% [at 50.9 µM],–
COc1cccc(C2c3c(ncn(Cc4cccs4)c3=N)Oc3ccc4ccccc4c32)c1 (stereo not given),–,3.48 µM (active)
COc1cccc(C2c3c(ncn(-c4cccc(C#N)c4)c3=N)Oc3ccc4ccccc4c32)c1 (stereo not given),–,4.38 µM (active)
COc1ccc(C2c3c(ncn(CCCc4ccccc4)c3=N)Oc3ccc4ccccc4c32)cc1OC (stereo not given),-76.1% [at 50.9 µM],–
c1ccc(P(c2ccccc2)c2cnc3ccccn23)cc1,–,11 µM (active)
CCCCCN1C=CC=C/C1=C\C=C(C#N)C#N,-25.1%,–
C/C(=N\Nc1ncc(Cl)cc1Cl)c1ccccn1,–,2.51 µM (active)
COc1ccc(C2c3ccc(OCc4ccccc4)cc3Oc3ncn(CCN4CCOCC4)c(=N)c32)cc1OC (stereo not given),-60.5% [at 50.9 µM],–
CC(=O)c1sc(-c2ccccc2)cc1NS(=O)(=O)c1ccccc1,19.9%,–
COc1cccc(C2c3c(ncn(-c4cccnc4)c3=N)Oc3ccc4ccccc4c32)c1 (stereo not given),–,2.76 µM (active)

SMILES,"activity change, negative = inhibition",Potency
COc1cccc(C2c3c(ncn(-c4ccncc4)c3=N)Oc3ccc4ccccc4c32)c1 (stereo not given),–,4.38 µM (active)
COc1ccc(C2c3c(N)nc(Cc4ccccc4)nc3Oc3ccc4ccccc4c32)cc1OC (stereo not given),-11.7% [at 50.9 µM],–
COc1cccc(C2c3c(ncn(-c4ccc(Br)cc4)c3=N)Oc3ccc4ccccc4c32)c1 (stereo not given),–,2.76 µM (active)
COc1ccc(C2c3c(n(Cc4ccccc4)cnc3=N)Oc3ccc4ccccc4c32)cc1OC (stereo not given),-28.1% [at 50.9 µM],–
COC(=O)c1ccc(C(=O)OC)c(NC(=O)CSc2cccc[n+]2[O-])c1,17.1%,–
COc1ccc(C2c3c(ncn(Cc4ccccc4)c3=N)Oc3ccc4ccccc4c32)cc1OC (stereo not given),–,1.39 µM (active)
Cc1ccc(Nc2cc(C)nn2-c2nc(C)cc(C)n2)cc1,24.7%,–
CCCN1C(=O)/C(=C\C=C2/C=CN(CC)c3ccccc32)SC1=S,-24.1%,–
Cc1oc2c(c1C(=O)NCc1cccnc1)C(=O)c1ccccc1C2=O,16.4%,–
COc1ccc(C2c3c(nc(CCCc4ccccc4)[nH]c3=O)Oc3ccc4ccccc4c32)cc1OC (stereo not given),11.2% [at 50.9 µM],–
CCOC(=O)c1cnc(-n2nc(C)cc2C)nc1NC1CCCC1,–,2.82 µM (active)
CC1(C)Cc2c(c(N3CCOCC3)nc3sc4c(NCC5CCCO5)nnnc4c23)CS1 (stereo not given),-40.4%,–
COc1cccc(C2c3c(ncn(-c4ccc(-c5ccccc5)cc4)c3=N)Oc3ccc4ccccc4c32)c1 (stereo not given),-6.38% [at 50.9 µM],–
Cc1c(P(=S)(c2ccccc2)c2ccccc2)c2ccccc2n1Cc1ccccc1,52.1% [at 50.9 µM],–
COc1ccc2c(c1)Oc1ncn(CCN3CCOCC3)c(=N)c1C2c1ccc(OC)c(OC)c1 (stereo not given),–,11 µM (active)
COc1cccc(C2c3c(ncn(-c4ccccc4C)c3=N)Oc3ccc4ccccc4c32)c1 (stereo not given),–,5.52 µM (active)
COc1cccc(C2c3c(ncn(-c4ccccc4C#N)c3=N)Oc3ccc4ccccc4c32)c1 (stereo not given),–,4.38 µM (active)
Cc1nn(C)cc1/C=N/NC(=S)Nc1ccccc1,3.91%,–
COc1cc(/C=C2\SC(c3ccc(C)cc3)=NC2=O)cc(OC)c1O,7.8%,–
COc1cccc(C2c3c(ncn(-c4ccccn4)c3=N)Oc3ccc4ccccc4c32)c1 (stereo not given),–,5.52 µM (active)

# — PubChem BioAssay AID2567 (National Center for Advancing Translational Sciences (NCATS), 2010)
